Bioassay records as filed in PubChem BioAssay.
BL2 CD40 inh: inhibitors of CD40-induced NF-kB signaling, primary screen, BL2 cells, luciferase reporter, single point; 83,000 tested, 0.94% active; inhibition, % at 10 µM; CD40L-induced, 4 h;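 active = mean inhibition of at least 50% with a set share of replicates also reaching that level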;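 note: 0% = neutral control wells and 100% = IKK inhibitor VII at 50 µM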
An asterisk follows results filed as active; [ ] = another dose, or the depositor's remark. Shown is part of a subset that was picked to be rich in hits.

SMILES	BL2 CD40 inh
O=C(C[C@@H]1C[C@@H]2c3cc(NC(=O)C4CCOCC4)ccc3O[C@@H]2[C@@H](CO)O1)NCc1cc(F)ccc1F	-7[25 µM]
O=C(N[C@@H]1CC[C@H](CCn2cc(C3CCCC3)nn2)O[C@H]1CO)c1cccnc1	2
CC(=O)c1cnc(-c2ccccc2Cl)s1	1
C[C@H](CO)N1C[C@H](C)[C@H](CN(C)Cc2cccc(C(=O)O)c2)OCc2ccccc2-c2c(n(C)c3ccccc23)C1=O	-9
O=C(CN1CCN(Cc2ccccc2Cl)C1=O)NC1CCCCCCC1	11
N#C[C@@H]1[C@@H](c2ccccc2-c2ccccc2)[C@H](CO)N1C(=O)Cc1ccccc1	7[25 µM]
C[C@H]1CN(C)C(=O)c2ccccc2O[C@H]1CN(C)S(C)(=O)=O	11
COc1cccc(C#Cc2ccc([C@@H]3[C@@H](C#N)N(C(=O)C4CCCC4)[C@@H]3CO)cc2)c1	-27
Cc1cc(C(=O)COC(=O)c2ccc(Br)o2)c(C)n1Cc1ccco1	-17
Oc1ccc(/C(Cc2ccc3ccccc3n2)=N\Nc2ccccc2)c(O)c1	-39
Cc1cccc(-n2ncc3c(N4CCOCC4)ncnc32)c1	78*
Cc1c(CCOC(=O)CC23CC4CC(CC(C)(C4)C2)C3)sc[n+]1CC(=O)c1ccccc1	70*
COC(=O)C1CC2=CC(=O)CCC2(C)C23OC2CC2(C)C(CCC24CCC(=O)O4)C13 (stereo unspecified)	2[25 µM]
N#Cc1ccc(-c2ccc3c(c2)[C@@H]2[C@@H](CCN2C(=O)c2ccc4c(c2)OCO4)[C@@H](CO)N3)cc1	-14[25 µM]
COCCNC(=O)C[C@@H]1CC[C@@H]2[C@@H](COc3ccc(NS(=O)(=O)c4ccc(Cl)cc4)cc3C(=O)N2C)O1	-10[25 µM]
N#Cc1ccc(-c2ccc3c(c2)[C@@H]2[C@@H](CCN2C(=O)C2CCC2)[C@H](CO)N3)cc1	13
O=S(=O)(c1cccc2cccnc12)N1CCN(c2ccccn2)CC1	11
c1c2c(cc3sc(N4CCOCC4)nc13)OCCO2	87*
Cc1ccc(S(=O)(=O)N2C[C@H](O)COC[C@H]3O[C@H](CC(=O)NCc4ccc5c(c4)OCO5)CC[C@@H]32)cc1	7[25 µM]
CC1CCCC=CC2CC(OC(=O)CN(C)C)CC2C(O)C=CC(=O)O1 (stereo unspecified)	83*
C[C@H](CO)N1C[C@H](C)[C@@H](CN(C)Cc2cccc(C(F)(F)F)c2)OCc2ccccc2-c2c(n(C)c3ccccc23)C1=O	73*[25 µM]
COc1cccc(NC(=O)C[C@H]2CC[C@H]3[C@H](COc4ccc(NS(=O)(=O)c5cccc(F)c5)cc4C(=O)N3C)O2)c1	5[25 µM]
N=c1cc(C2(O)CCCCC2)n2c(nc3ccccc32)s1	66*
CCC(=O)N[C@@H]1C=C[C@H](CC(=O)NCCN2CCCCC2)O[C@@H]1CO	3
CC(=O)Nc1cccc2c1O[C@H](CN(C)C(=O)OC(C)(C)C)[C@H](C)CN(C)C2=O	-1
SMILES	BL2 CD40 inh
c1ccc(-c2nccc(-c3ccco3)n2)nc1	-25
O=C(CCCN1C(=O)c2cccc3cccc(c23)C1=O)OCC(=O)N1CCCCC1	-3
O=C(C[C@@H]1C[C@@H]2c3cc(NC(=O)NC4CCCC4)ccc3O[C@@H]2[C@H](CO)O1)NCc1cccnc1	-3
COCC(=O)N1[C@H](C#N)[C@H](c2ccc(C#Cc3ccccc3F)cc2)[C@H]1CO	73*[25 µM]
CCS(=O)(=O)N1CC2(CN(Cc3cccc(Cl)c3)[C@@H](CO)c3c2c2ccc(OC)cc2n3C)C1	24[25 µM]
Cc1noc(/C=C/c2ccccn2)c1[N+](=O)[O-]	42*
C[C@@H]1CN([C@@H](C)CO)C(=O)c2c(c3ccccc3n2C)-c2ccccc2CO[C@H]1CN(C)Cc1ccc(C(F)(F)F)cc1	11
O=C(Nc1cccc(C(F)(F)F)c1)OCc1ccncc1	3
CC(=O)Nc1nccc(-c2cc(-c3ccccc3)no2)n1	-90
O=C(NCC[C@@H]1CC[C@@H](NS(=O)(=O)c2ccc(F)cc2)[C@@H](CO)O1)Nc1ccc(Cl)cc1	-24
Cc1ccc(S(=O)(=O)NC(C(=O)Oc2cc3oc(=O)cc(C)c3cc2Cl)C(C)C)cc1 (stereo unspecified)	29*
COc1ccc2c3c(n(C)c2c1)[C@H](CO)N(C(=O)C1CCOCC1)CC31CCN(C(=O)c2ccncc2)CC1	4[25 µM]
Cn1c(NCc2c(O)ccc3ccccc23)nc2ccccc21	-12
Cc1ccc(-c2nc(N/N=C/c3ccncc3)c3ccccc3n2)cc1	53*
CCN(CC(=O)Nc1cc(Cl)ccc1C)C(=O)CSCc1c(C)noc1C	1
C/C=C/c1ccccc1[C@@H]1[C@@H](C#N)N(C(=O)c2cccnc2)[C@@H]1CO	19[25 µM]
Cc1cc(C(=O)COC(=O)c2ccco2)c(C)n1Cc1ccco1	101*
Cc1ccccc1-c1ccc([C@H]2[C@@H](CO)N3CCCCN(CC4CC4)C[C@H]23)cc1	-11[25 µM]
C[C@H]1CN([C@@H](C)CO)C(=O)c2c(c3ccccc3n2C)-c2ccccc2CO[C@H]1CN(C)Cc1cccc(F)c1	12
CO[C@H]1CN(C)C(=O)c2ccc(NC(=O)C3CC3)cc2OC[C@H](C)N(C(C)=O)C[C@@H]1C	-4[25 µM]
Cc1noc(C)c1S(=O)(=O)N(C)C[C@H]1OCc2ccccc2-c2c(n(C)c3ccccc23)C(=O)N([C@H](C)CO)C[C@H]1C	51*[25 µM]
CC(C)NC(=O)N1[C@@H](CO)[C@H](c2ccccc2)[C@@H]1CNC(=O)CN(C)C	17
O=C(NCCCN1CCOCC1)c1cc(-c2ccccc2)nc2ccccc12	1
Cc1ccc(-c2nc3ccccc3s2)cc1S(=O)(=O)N1CCOCC1	-4
CNC[C@@H]1Oc2c(NS(C)(=O)=O)cccc2C(=O)N(C)C[C@@H]1C	-3
SMILES	BL2 CD40 inh
COc1cccc(Nc2nc(C(N)COCc3ccccc3)cs2)n1 (stereo unspecified)	6
CCN(CC(=O)Nc1ccc(NC(C)=O)cc1)C(=O)C1CCCN(C(=O)c2ccc(Cl)cc2)C1 (stereo unspecified)	28*
CN1CCN(C(=O)CCN2C(=O)/C(=C\c3ccc(F)cc3)SC2=S)CC1	24
COc1ccc(OC)c(NC(=O)CN(Cc2ccc(F)cc2)C2CCCCC2)c1	20
O=C(NC[C@H]1N[C@H](CO)[C@@H]1c1ccc(-c2cncnc2)cc1)C1CCCC1	0
C[C@H](CO)N1C[C@H](C)[C@@H](CN(C)C(=O)Nc2ccc3c(c2)OCO3)OCc2ccccc2-c2ccccc2C1=O	-3[25 µM]
CN1c2ccc(C3=CCCCC3)cc2[C@@H]2[C@@H](CCN2C(=O)C2CCC2)[C@H]1CO	8
C[C@@H]1CN([C@@H](C)CO)C(=O)c2c(c3ccccc3n2C)-c2ccccc2CO[C@@H]1CN(C)S(=O)(=O)c1ccc([N+](=O)[O-])cc1	31[25 µM]
CC(=O)N(C)C[C@H]1Oc2ccccc2CC(=O)N(C)C[C@H]1C	-3
O=C(O)c1cc2ccccc2c2c1C(=O)c1ccccc1-2	7
C[C@H]1CN(C)C(=O)Cc2ccccc2O[C@H]1CN(C)C(=O)OC(C)(C)C	16
C[C@@H]1CN([C@@H](C)CO)C(=O)c2cccc(NC(=O)c3ccncc3)c2O[C@@H]1CN(C)S(=O)(=O)c1ccccc1	-1[25 µM]
O=C(C[C@@H]1CC[C@H]2NC[C@H](O)COC[C@@H]2O1)Nc1nccs1	2[25 µM]
O=C(CCNC(=O)c1ccccc1Cl)Nc1nc2ccccc2[nH]1	-11
C[C@@H]1CN([C@@H](C)CO)C(=O)c2c(c3ccccc3n2C)-c2ccccc2CO[C@H]1CN(C)C(=O)Nc1ccccc1C(F)(F)F	64*[25 µM]
